Test results taken from PubChem BioAssay AID720597 (Broad Institute, 2013).
Entries with a potency or affinity are not part of this list. Activity calls are given as the source filed them.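 How the source made its calls: active means fitted half-maximal dose no more than twice the top valid tested dose, for compounds that lower signal; inconclusive means fit invalid, or curve flat with activity between -70 and -30; inactive means potency past limit, curve flat within ±30, or signal increasing.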

The compounds below were run against NAD-dependent protein deacylase sirtuin-5, mitochondrial (Homo sapiens) (UniProt Q9NXA8) (assay: SIRT5 deacylase inhibitors, dose response, biochemical, fluorescence imaging, cherry-pick, set 6 (AID 720597;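 further: lower AMC signal can also come from blocking the trypsin step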)). Settings: Purified SirT5, succinyl-peptide-AMC/trypsin fluorescence; series mostly up to 15 µM.
Sequence of NAD-dependent protein deacylase sirtuin-5, mitochondrial (Homo sapiens) (Q9NXA8 whole entry, looked up): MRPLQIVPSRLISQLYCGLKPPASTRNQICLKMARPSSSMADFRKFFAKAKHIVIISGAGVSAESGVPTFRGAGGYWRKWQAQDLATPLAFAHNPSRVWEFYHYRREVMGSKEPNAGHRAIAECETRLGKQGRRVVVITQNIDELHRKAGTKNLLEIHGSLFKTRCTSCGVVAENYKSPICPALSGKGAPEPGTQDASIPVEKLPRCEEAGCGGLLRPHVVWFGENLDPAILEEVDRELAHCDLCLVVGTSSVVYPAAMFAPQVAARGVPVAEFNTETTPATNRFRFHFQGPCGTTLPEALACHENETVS
With COc1ccc(S(=O)(=O)N(C)C[C@H]2Oc3ccc(NC(=O)NC4CCCCC4)cc3C(=O)N([C@@H](C)CO)C[C@@H]2C)cc1 the outcome was “inactive”.
For Cc1ccc(S(=O)(=O)N(C)C[C@@H]2OCCCC[C@@H](C)Oc3ccc(NS(=O)(=O)c4ccccc4)cc3C(=O)N([C@@H](C)CO)C[C@@H]2C)cc1, the outcome was “inactive”.
COc1ccccc1-c1ccc2n(c1=O)C[C@@H]1[C@@H](CO)[C@H](C(=O)N3CCCCC3)[C@H]2N1CC1CC1 was tested, and the outcome was “inactive”.
With COc1ccc(S(=O)(=O)Nc2ccc3c(c2)C(=O)N([C@@H](C)CO)C[C@H](C)[C@H](CN(C)Cc2ccc(C(F)(F)F)cc2)OCCCC[C@@H](C)O3)cc1 the outcome was “inactive”.
For CO[C@H]1CN(C)C(=O)c2cc(NC(=O)NC3CCCCC3)ccc2OC[C@H](C)N(CCc2ccccc2)C[C@@H]1C, the outcome was “inactive”.
With CNC[C@H]1Oc2c(NC(=O)c3ccc(-c4nccs4)cc3)cccc2C(=O)N([C@H](C)CO)C[C@H]1C the outcome was “inactive”.
For OC[C@H]1[C@@H](c2ccc(-c3cccc(F)c3)cc2)[C@H]2CN(CCC(F)(F)F)CCCCN21, the outcome was “inactive”.
For CC(C)CC#Cc1ccc2c(c1)O[C@H](CN(C)C(=O)C1CCCCC1)[C@H](C)CN([C@@H](C)CO)S2(=O)=O, the outcome was “inactive”.
For CCCC#Cc1cnc2c(c1)C(=O)N([C@@H](C)CO)C[C@@H](C)[C@H](CN(C)S(=O)(=O)c1cccc(OC)c1)O2, the outcome was “inactive”.
For CC(=O)N(C)C[C@H]1Oc2ncc(-c3cccc(F)c3)cc2C(=O)N([C@@H](C)CO)C[C@H]1C, the outcome was “inactive”.
In the case of CO[C@H]1CN(C)C(=O)c2cc(NC(=O)c3ccccc3F)ccc2OC[C@@H](C)NC[C@@H]1C, the outcome was “inactive”.
In the case of Cc1cccc(-c2ccc([C@H]3[C@H](CO)N4CCCCN(S(=O)(=O)c5cccc(C)c5)C[C@@H]34)cc2)c1, the outcome was “inactive”.
